Growth data for 14 compounds are collected here from PubChem BioAssay (NCI).

The structures appear in SMILES notation. About 83,000 compounds went through this panel and 20% of them were active in at least one assay; those are over-represented in the sample as a whole.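 Cell lines were cultured in 96-well plates, exposed to a single compound concentration, and assessed for percent growth 48 hours later.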 Unmarked numbers belong to inactive results. Calls of active or inactive are those of the source. How the source made its calls: active means growth percent below 10; inactive means the rest.

What all share (assay): NCI-60 one-dose screen, 48 h (100 = growth as untreated, 0 = no growth, -100 = all killed)
Holding throughout (conditions): 10 µM

Experiment [1] deals with EKVX NSCLC.
In experiment [2] the test system is SN12C renal.
For experiment [3], the system named is UO-31 renal.
Experiment [4] relates to TK-10 renal.
In experiment [5] the test system is ACHN renal.
In experiment [6] the test system is CAKI-1 renal.
Experiment [7] has as its system A498 renal.
The test system of experiment [8] is CCRF-CEM leukemia.
The subject of experiment [9] is MOLT-4 leukemia.
The test system of experiment [10] is SR leukemia.

Regarding `CN1CC[C@@H](c2c(O)cc(O)c3c(=O)cc(-c4ccccc4Cl)oc23)[C@@H](O)C1`, the growth in experiment [1] was 9.74% (active); in experiment [2], 26.8%; in [3], -5.67% (active); in experiment [4], 0.554% (active); in [5] it was -14.1% (active); in experiment [6] it was 5.1% (active). For the same compound, the growth was -40.8% (active) in experiment [7], -9.53% (active) in experiment [8], -6.09% (active) in experiment [9] and -4.82% (active) in [10].

In the case of `O=C(O)c1ccc(Cl)cc1Nc1ccc(F)cc1`, the growth in experiment [1] was 67.3%; in experiment [2], 69.4%; in experiment [3], 62.5%; in experiment [4] it was 84.9%; in experiment [5], 82.4%; in experiment [6], 29.1%. Further, the growth in [7] was 83.7%; in experiment [8], 31.4%; in experiment [9] it was 56.8%; in experiment [10] it was 57.2%.

With `N=c1nc(N)ncn1-c1ccccc1`, the growth in [1] was 99.7%; in experiment [2], 87.3%; in [3] it was 94.5%; in experiment [4], 102%; in [5], 101%; in experiment [6] it was 97.9%. For the same compound, the growth in [7] was 83.8%; in experiment [8], 84.9%; in experiment [9] it was 109%; in experiment [10], 97.4%.

Turning to `O=[N+]([O-])c1cccc(N=Cc2ccc3c(c2)OCO3)c1`, the growth was 104% in experiment [1]; 101% in [2]; 76.7% in [3]; 106% in experiment [4]; 122% in experiment [5]; 98.3% in experiment [6]. Further, the growth was 118% in experiment [7], 97% in experiment [8], 89.7% in experiment [9] and 102% in experiment [10].

Regarding `O=C1OCC2=C1C(c1cccc(Br)c1)c1cc3c(cc1N2CCO)CCC3` (configuration not stated), the growth was 47.7% in experiment [1]; 21.2% in experiment [2]; 33.9% in experiment [3]; 62.6% in experiment [4]; 20.9% in experiment [5]; 20.8% in [6]. For the same compound, the growth was -11.2% (active) in [7], 8.55% (active) in experiment [8], 14.1% in [9] and 28.5% in [10].

As to `CN(C)CCN1C(=O)c2cccc3c(-c4ccc5ncn(C6CCCCC6)c5c4)ccc(c23)C1=O`, the growth is 29.8% in experiment [1]; 19.3% in [2]; 2.42% (active) in [3]; 26.7% in experiment [4]; 13.8% in [5]; 25% in [6]. In addition, the growth in experiment [7] was 4.69% (active); in [8], 15.4%; in [9] it was -18.7% (active); in experiment [10] it was 3.59% (active).

Take `COC(=O)C(=C\c1ccc2c(c1)OCO2)/C(=C/c1ccc2c(c1)OCO2)C(=O)OC`: the growth in [1] was 97%; in [2], 112%; in [3], 90.3%; in experiment [4], 100%; in [5], 94.3%; in experiment [6] it was 94.7%. Also, the growth in experiment [7] was 106%; in [8], 101%; in experiment [9] it was 105%; in experiment [10], 98.8%.

For `COc1ccc2c(c1)N(CCO)C1=C(C(=O)OC1)C2c1ccccc1` (configuration not stated), the growth in experiment [1] is 45%; in experiment [2], 48.1%; in [3], 47.1%; in experiment [4], 44.7%; in [5], 48.6%; in experiment [6] it was 14.9%. The growth in experiment [7] was -5.47% (active); in [8], 20%; in experiment [9] it was 35.4%; in experiment [10], 20.7%.

Regarding `COc1ccc2c(c1)N(CCO)C1=C(C(=O)OC1)C2c1ccc(OC)c(OC)c1` (configuration not stated), the growth in experiment [1] was 67%; in [2], 60.8%; in [3], 60.9%; in [4] it was 59.3%; in experiment [5], 43.7%; in experiment [6], 52.3%. The growth in [7] was 14.9%; in experiment [8], 34.2%; in experiment [9], 43.4%; in experiment [10], 21%.

For the compound `CN(C)CCOc1nc2ccccc2c2c1-c1ccc(Cl)cc1C2=O`, the growth in [1] was -1.93% (active); in experiment [2] it was 11.3%; in experiment [3], -33.1% (active); in experiment [4] it was -16.4% (active); in experiment [5], 10.1%; in experiment [6], -13.7% (active). Further, the growth in experiment [7] is 25.2%; in [8], 2.75% (active); in experiment [9], 1.17% (active); in experiment [10], -6.41% (active).

For `Nc1ccc2cc(S(=O)(=O)O)cc(O)c2c1N=Nc1ccc(F)cc1`, the growth in experiment [1] was 107%; in [2] it was 112%; in experiment [3], 51.3%; in experiment [4] it was 123%; in experiment [5] it was 99.7%; in [6] it was 108%. The growth is 129% in experiment [7] and 99.8% in experiment [9].

With `CC/C(=N\N=C(/CC)c1ccc(Br)cc1)c1ccc(Br)cc1`, the growth in [1] was 90.6%; in experiment [2] it was 96%; in [3], 92.6%; in experiment [4], 111%; in [5], 94.4%; in experiment [6] it was 99.3%. In addition, the growth in experiment [7] is 103%; in [8], 105%; in experiment [9], 105%; in experiment [10], 96.9%.

As for `COc1cc2nc(Nc3cccc(C(=O)O)c3)nc(N)c2cc1OC`, the growth is 95.2% in experiment [1]; 95.4% in experiment [2]; 78.3% in [3]; 108% in experiment [4]; 93.9% in experiment [5]; 93.7% in experiment [6]. Moreover, the growth in [7] is 117%; in experiment [9] it was 12.8%; in experiment [10], 105%.

`COC(=O)[C@@H]1[C@H](O)[C@H](C)[C@H](O)[C@@](C)(O)/C=C\C=C(C)C(=O)Nc2c(C)c(OC(C)=O)c3c(c2O)C(=O)C(C)=C2OCOC(=C23)C(C)=C[C@@](C)(O)[C@H](O)[C@@H](C)[C@H]1OC(C)=O`: the growth in experiment [1] is 108%; in experiment [2], 108%; in experiment [3] it was 88.7%; in [4] it was 126%; in experiment [5], 110%; in experiment [6] it was 100%. For the same compound, the growth in [7] was 120%; in experiment [8], 111%; in [9] it was 95.6%; in [10] it was 92.1%.
